Consider 31 compounds from PubChem BioAssay (EPA / NIEHS).

Structures are written as SMILES. Values joined by “and” are separate entries in the source; they are usually repeats but may differ in a detail not shown here. Equal entries are not always repeated. Inconclusive results are not listed. A structure can be active in one record and inactive in another. Active and inactive are the calls of the source. Rule for the calls: active = hit-call score of the fitted dose curve at least 0.9, where 1 is the maximum; inconclusive = response in the unintended direction; inactive = score below 0.9.

The target of assay [1] is Cellular tumor antigen p53 (Homo sapiens) (UniProt P04637). The assay is described as follows: TOX21_p53_BLA_p2_ratio: Tox21 HCT-116 p53 Agonism Beta-lactamase Assay, Ratio, Phase 2 (AID 2283592). In outline:
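Cleaved-to-uncleaved substrate ratio (460 vs 530 nm) measured in HCT116 cells with an inducible beta-lactamase reporter linked to p53 activity. Compounds incubated 16 h at 37C before 2 h room-temperature CCF4-AM loading.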

Assay [2] is described as follows: TOX21_p53_BLA_p3_viability: Viability Assessment in the Tox21 HCT-116 p53 Agonism Beta-lactamase Assay, Phase 3 (AID 2283593).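 Note: cells exposed to compound for 16 h before reading.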 In outline: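 HCT-116 cells (4000/well) rested 5 h at 37C, then got DMSO compounds by pin tool (217-fold dilution) for 16 h at 37C, 5% CO2. After the bla read, CellTiter-Glo was added and luminescence read at 30 min, room temperature.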

The target in assay [3] is Cellular tumor antigen p53 (Homo sapiens) (UniProt P04637). The assay can be described thus: TOX21_p53_BLA_p3_ratio: Tox21 HCT-116 p53 Agonism Beta-lactamase Assay, Ratio, Phase 3 (AID 2283596). In a few lines:
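Cells were seeded at 4000/well, rested 5 h at 37C, then dosed with DMSO compound solutions (217-fold dilution) for 16 h. CCF4-AM substrate was loaded for 2 h at room temperature, and the 460/530 nm emission ratio was fitted for gain of signal versus DMSO.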

Assay [4] in a line: TOX21_p53_BLA_p4_viability: Viability Assessment in the Tox21 HCT-116 p53 Agonism Beta-lactamase Assay, Phase 4 (AID 2283597).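 Note: hits lower the luminescence signal meaning cytotoxicity.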 In a few lines:
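Viability is taken as cellular ATP: after 16 h compound exposure of HCT116 cells and a 2 h room-temperature CCF4-AM substrate step, CellTiter-Glo reagent is added and luminescence is measured 30 min later.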

The target of assay [5] is Cellular tumor antigen p53 (Homo sapiens) (UniProt P04637). The assay is described as follows: TOX21_p53_BLA_p5_ratio: Tox21 HCT-116 p53 Agonism Beta-lactamase Assay, Ratio, Phase 5 (AID 2283599). In outline:
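HCT-116 cells carrying a p53-inducible beta-lactamase reporter were seeded at 4000 cells/well and dosed after 5 h with compound in DMSO (217-fold dilution). After 16 h at 37C, CCF4-AM substrate was added for 2 h, and the 460/530 nm emission ratio was scored as gain-of-signal versus DMSO.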

Assay [6] has the same target. The assay can be described thus: TOX21_p53_BLA_p4_ratio: Tox21 HCT-116 p53 Agonism Beta-lactamase Assay, Ratio, Phase 4 (AID 2283601). In outline:
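HCT116 cells carrying an inducible beta-lactamase reporter were plated at 4000 cells/well, rested 5 h, then exposed to compounds in DMSO (217-fold dilution) for 16 h at 37C. CCF4-AM substrate was loaded 2 h at room temperature; 460/530 nm emission ratio scored gain-of-signal versus DMSO.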

Assay [7] in a line: TOX21_p53_BLA_p5_viability: Viability Assessment in the Tox21 HCT-116 p53 Agonism Beta-lactamase Assay, Phase 5 (AID 2283600). In outline:
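Viability is taken from cellular ATP content, measured by luciferase luminescence in the same wells after the beta-lactamase ratio read. Cells are seeded at 4000 per well and exposed to DMSO-dissolved compounds, diluted 217-fold, for 16 h.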

Sequence of Cellular tumor antigen p53 (Homo sapiens) (P04637 whole entry, looked up): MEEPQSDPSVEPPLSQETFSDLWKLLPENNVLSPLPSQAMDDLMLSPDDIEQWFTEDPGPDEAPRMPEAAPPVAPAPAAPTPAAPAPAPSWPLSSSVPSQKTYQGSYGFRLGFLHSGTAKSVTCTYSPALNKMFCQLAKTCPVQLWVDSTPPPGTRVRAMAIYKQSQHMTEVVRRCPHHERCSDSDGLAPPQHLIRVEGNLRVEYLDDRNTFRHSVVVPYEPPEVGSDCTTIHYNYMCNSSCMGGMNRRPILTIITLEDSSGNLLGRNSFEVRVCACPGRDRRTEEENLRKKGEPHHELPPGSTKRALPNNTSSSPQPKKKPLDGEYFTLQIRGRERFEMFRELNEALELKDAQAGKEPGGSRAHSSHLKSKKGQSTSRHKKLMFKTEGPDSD

For the compound `O=C(CCl)Nc1ccccc1`, the result in assay [1], in assay [2], in assay [3], in assay [4], in assay [5] and in assay [6] was inactive.

`O=[N+]([O-])c1ccc(Nc2ccccc2)cc1`: the AC50 (usually the midpoint of the concentration-response curve, whichever way the signal moves) in assay [1] was 72.5 µM (active); in assay [3], 42.4 µM (active) and 90.9 µM (active); in assay [4] it was 82.4 µM (active); in assay [7], 66.3 µM (active); in assay [6], 43.1 µM (active). Besides, the result in assay [1], in assay [4], in assay [7] and in assay [6] was inactive.

As for `[F][Sn]([c]1ccccc1)([c]1ccccc1)[c]1ccccc1`, the AC50 in assay [1] is 10.1 µM (active); in assay [2], 13.3 µM (active); in assay [3], 13.5 µM (active); in assay [4], 3.96 µM (active); in assay [5], 18.3 µM (active); in assay [7], 13.2 µM (active). Moreover, the AC50 in assay [6] is 12 µM (active).

For the compound `Nc1cccnc1`, the outcome in assay [1], in assay [2], in assay [3], in assay [4], in assay [5] and in assay [7] was inactive. In addition, in assay [6], the result was inactive.

In the case of `Nc1ccc(-c2ccccc2)cc1`, the outcome in assay [1], in assay [2], in assay [3], in assay [4], in assay [5] and in assay [7] was inactive. In addition, the result in assay [6] was inactive.

On to `CCC(C)(C#N)N=NC(C)(C#N)CC` (configuration not stated), for which the outcome in assay [1], in assay [2], in assay [4], in assay [5] and in assay [7] was inactive.

Turning to `CCOc1cc(C=O)ccc1O`, the outcome in assay [1], in assay [2], in assay [3], in assay [4], in assay [7] and in assay [6] was inactive.

Take `COC(=O)Nc1cccc(OC(=O)Nc2cccc(C)c2)c1`: the outcome in assay [1], in assay [2], in assay [3], in assay [4] and in assay [7] was inactive.

In the case of `Clc1cnc(Oc2ccc(Oc3ncc(Cl)cc3Cl)cc2)c(Cl)c1`, the outcome in assay [1], in assay [2], in assay [4], in assay [5], in assay [7] and in assay [6] was inactive.

Consider `O=[N+]([O-])c1cccc2ccccc12`, for which the outcome in assay [1], in assay [2], in assay [3], in assay [4], in assay [5] and in assay [6] was inactive.

As to `COC(=O)c1cc(Oc2ccc(Cl)cc2Cl)ccc1[N+](=O)[O-]`, the result in assay [1], in assay [2], in assay [3], in assay [4], in assay [5] and in assay [7] was inactive. Moreover, the result in assay [6] was inactive.

On to `O=C=Nc1ccc(Cl)cc1`, for which the outcome in assay [1], in assay [2], in assay [3], in assay [4], in assay [7] and in assay [6] was inactive.

For `CCCCCCCCCCCCCl`, the result in assay [1], in assay [2], in assay [3], in assay [4], in assay [7] and in assay [6] was inactive.

Take `ClCCCCl`: the result in assay [1], in assay [2], in assay [4], in assay [5] and in assay [7] was inactive.

Turning to `CC(C)(C)c1cc([N+](=O)[O-])cc(C(C)(C)C)c1O`, the AC50 in assay [1] is 3.81 µM (active); in assay [3], 4.47 µM (active); in assay [4] it was 46.1 µM (active); in assay [6], 46.1 µM (active). Also, the compound was classed as inactive in assay [2] and in assay [7].

`CCCCOC(C)=O`: the result in assay [1], in assay [2], in assay [3] and in assay [6] was inactive.

As for `O=C(NC(=O)c1c(F)cccc1F)Nc1cc(Cl)c(F)c(Cl)c1F`, the outcome in assay [1], in assay [2], in assay [3], in assay [4], in assay [7] and in assay [6] was inactive.

For the compound `CCOC(=O)C(SP(=S)(OC)OC)c1ccccc1` (configuration not stated), the outcome in assay [1], in assay [2], in assay [3], in assay [7] and in assay [6] was inactive.

Take `C=CCN=C=S`: the result in assay [1], in assay [3], in assay [4], in assay [5], in assay [7] and in assay [6] was inactive.

As for `O=[N+]([O-])c1ccc(Cl)c([N+](=O)[O-])c1`, the AC50 was 75.5 µM (active) in assay [1]; 71.9 µM (active) and 42.9 µM (active) in assay [4]; 32.3 µM (active) and 74.9 µM (active) in assay [5]; 44 µM (active) and 44.4 µM (active) in assay [7]; 22.7 µM (active) in assay [6]. The result in assay [1], in assay [3] and in assay [6] was inactive.

`CCOP(=S)(OCC)Oc1ccc(Cl)cc1Cl`: the outcome in assay [1], in assay [2], in assay [3], in assay [7] and in assay [6] was inactive.

On to `C=CCCl`, for which the result in assay [1], in assay [2], in assay [3] and in assay [5] was inactive.

For the compound `Cc1cccc(C)c1NC(=O)CN1CCCC1=O`, the result in assay [1], in assay [2], in assay [3], in assay [4], in assay [7] and in assay [6] was inactive.

On to `CN(C)c1ccc(N=O)cc1`, for which the AC50 in assay [1] is 75.7 µM (active); in assay [2], 88.2 µM (active) and 80.8 µM (active); in assay [4] it was 70.4 µM (active) and 69.5 µM (active); in assay [5], 83.8 µM (active) and 86.6 µM (active); in assay [7] it was 74.2 µM (active) and 79.4 µM (active); in assay [6], 86.9 µM (active). Also, the outcome in assay [1], in assay [3] and in assay [6] was inactive.

Regarding `CCOc1ccc(N)cc1`, the result in assay [1], in assay [2], in assay [3], in assay [4], in assay [7] and in assay [6] was inactive.

As for `CCC[N+](CCC)(CCC)CCC`, the outcome in assay [1], in assay [2], in assay [3] and in assay [5] was inactive.

As to `CC1(C)[C@H](C(=O)O[C@H](C#N)c2cccc(Oc3ccccc3)c2)[C@@H]1/C=C(\Cl)C(F)(F)F`, the result in assay [1], in assay [2] and in assay [6] was inactive.

For the compound `CC(C=O)Cc1ccc2c(c1)OCO2` (configuration not stated), the outcome in assay [1], in assay [2], in assay [3], in assay [4], in assay [5] and in assay [7] was inactive. The result in assay [6] was inactive.

`C=CC(=O)[O][Sn]([CH2]CCC)([CH2]CCC)[CH2]CCC`: the AC50 in assay [1] was 13.5 µM (active); in assay [2], 1.64 µM (active); in assay [3] it was 13.6 µM (active); in assay [4], 1.56 µM (active); in assay [7] it was 1.82 µM (active); in assay [6], 13.4 µM (active).

For `CC1(C)[C@H](/C=C2\CCSC2=O)[C@@H]1C(=O)OCc1coc(Cc2ccccc2)c1`, the result in assay [1], in assay [2], in assay [3], in assay [4], in assay [5] and in assay [7] was inactive. Besides, the AC50 in assay [6] was 69.3 µM (active).

On to `Cc1cc(Cl)ccc1OCCCC(=O)O`, for which the outcome in assay [1], in assay [2], in assay [3], in assay [4], in assay [5] and in assay [7] was inactive. Also, the result in assay [6] was inactive.
